Assay [1] can be described thus: qHTS assay for small molecule agonists of the p53 signaling pathway (AID 651631; calls by dose curve; note: nearly all actives have a fitted effect of over 15% in size). The essentials: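 Fluorescence intensity from cleaved LiveBLAzer B/G substrate (2 h, room temperature) served as the signal. Beforehand, HCT-116 reporter cells bearing p53 response elements were treated 16 h at 37 °C with DMSO-dissolved compounds.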
The nature of assay [2]: qHTS assay for small molecules that induce genotoxicity in human embryonic kidney cells expressing luciferase-tagged ATAD5 (AID 651632). Note: nearly all actives have a fitted effect of over 15% in size. The essentials: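 Increased luciferase signal from ATAD5-tagged reporter cells indicates DNA-damage-driven ATAD5 induction. HEK293T cells are treated for 16 hr at 37C before detection with Amplite.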
A short description of assay [3]: qHTS assay for small molecule agonists of the p53 signaling pathway - cell viability (AID 651633; calls by dose curve;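 note: p53RE-bla HCT reporter cells with a stable beta-lactamase p53 reporter; series mostly up to about 83 µM; nearly all actives have a fitted effect of over 30% in size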). The essentials: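 Viability counter-read: CellTiter-Glo luminescence (30 min, room temperature) in the same p53RE-bla plates. These plates had been exposed to compounds for 16 h at 37 C.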
A short description of assay [4]: qHTS assay for small molecules that induce genotoxicity in human embryonic kidney cells expressing luciferase-tagged ATAD5 - cell viability (AID 651634; calls by dose curve; note: nearly all actives have a fitted effect of over 25% in size). The essentials:
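Cytotoxicity counterscreen in HEK293T cells bearing an ATAD5-luciferase reporter: live-cell protease activity measured by CellTiter-Fluor fluorescence after 15.5 hr compound exposure.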

A short description of assay [5]: qHTS assay for small molecule disruptors of the mitochondrial membrane potential - cell viability (AID 720634; calls by dose curve; note: nearly all actives have a fitted effect of over 20% in size; note: potency is the fitted concentration of half-maximal effect). The essentials: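 After overnight attachment at 37 C, HepG2 cells received compound or DMSO vehicle for 1 hr. Viability is then taken from ATP-driven luminescence following a 30 min room-temperature CellTiter-Glo step.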
Assay [6] can be described thus: qHTS assay for small molecule disruptors of the mitochondrial membrane potential (AID 720635). Note: potency is the fitted concentration of half-maximal effect. The essentials:
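Mitochondrial membrane potential tracked with Mito-MPS dye, red aggregates (ex 540/em 590 nm) against green monomers (ex 490/em 535 nm). Compound treatment 1 hr at 37C, dye 30 min in HepG2.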

Assay [7] can be described thus: qHTS assay to test for compound auto fluorescence at 590 nm (red) in HepG2 cells (AID 720674). The essentials: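 1 hr compound incubation on HepG2 cells, 37 C, 5% CO2; plate read ex 540 nm / em 590 nm; intensities reported as Rose Bengal sodium equivalents.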
Assay [8] is described as follows: qHTS assay to test for compound auto fluorescence at 535 nm (green) in HepG2 cells (AID 720675).
Assay [9] can be described thus: qHTS assay to test for compound auto fluorescence at 460 nm (blue) in HEK293 cells (AID 720678). The essentials: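 Intrinsic compound fluorescence is recorded in live HEK293 cultures after overnight incubation at 37C, 5% CO2, using excitation 405 nm and emission 460 nm. Values are referenced to triamterene.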
Assay [10] in a line: qHTS assay to test for compound auto fluorescence at 590 nm (red) in HEK293 cells (AID 720679). The essentials:
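Red autofluorescence, HEK293 cells: 2,000 cells/well; attach 4-5 hr 37C; add 23 nL cpd or DMSO; incubate o/n 37C 5% CO2; read Ex540/Em590; Rose Bengal sodium reference.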

The nature of assay [11]: qHTS assay to test for compound auto fluorescence at 535 nm (green) in HEK293 cells (AID 720680).
Assay [12] in a line: qHTS assay to test for compound auto fluorescence at 460 nm (blue) in HEK293 cell free culture (AID 720681). The essentials:
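Blue fluorescence (Ex 405/Em 460 nm, triamterene-equivalent) was read immediately after pin transfer of compound or DMSO into medium (DMEM, 10% FBS) without cells.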

Assay [13] can be described thus: qHTS assay to test for compound auto fluorescence at 535 nm (green) in HEK293 cell free culture (AID 720682). The essentials: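 Intrinsic compound fluorescence is measured in culture medium containing 10% FBS, with excitation at 485 nm and detection at 535 nm, referenced to fluorescein.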
A short description of assay [14]: qHTS assay to test for compound auto fluorescence at 590 nm (red) in HEK293 cell free culture (AID 720683). The essentials: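 Red-channel autofluorescence of compounds in culture medium (DMEM, 10% FBS), no cells, measured at 540/590 nm. Rose Bengal sodium is the reference fluorophore for equivalence.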
Assay [15] can be described thus: qHTS assay to test for compound auto fluorescence at 590 nm (red) in HepG2 cell free culture (AID 720684). The essentials: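 Steps: dispense MEM/10% FBS medium, no cells; pin compound or DMSO vehicle; read red channel, Ex/Em 540/590 nm. Output given as Rose Bengal sodium equivalents.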
The nature of assay [16]: qHTS assay to test for compound auto fluorescence at 460 nm (blue) in HepG2 cell free culture (AID 720685). The essentials: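 Compound (23 nL) or DMSO pinned into cell-free MEM with 10% FBS; blue fluorescence read at 405/460 nm excitation/emission, expressed as auto-fluorescence equivalency to triamterene.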
The nature of assay [17]: qHTS assay to test for compound auto fluorescence at 535 nm (green) in HepG2 cell free culture (AID 720686).
A short description of assay [18]: qHTS assay to test for compound auto fluorescence at 460 nm (blue) in HepG2 cells (AID 720687). The essentials:
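Blue-channel autofluorescence (Ex/Em 405/460 nm, triamterene-equivalent) was measured after 1 hr compound exposure at 37 C, 5% CO2. Cells were HepG2, plated overnight at 37 C in MEM plus 10% FBS.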

For assay [19], the target named is Glucocorticoid receptor (Homo sapiens) (UniProt P04150). In words: qHTS assay to identify small molecule agonists of the glucocorticoid receptor (GR) signaling pathway (AID 720691; active = well fitted activation curve with a large enough effect in the signal ratio in the repeat runs, not every such curve was filed as active; the % refers to the signal ratio). The essentials: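 Agonist mode in a HeLa line carrying a GRE-controlled beta-lactamase reporter. Compounds act for 18 h at 37 C before a 2 h room-temperature FRET substrate step and fluorescence reading.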

Assay [20] has the same target. In words: qHTS assay to identify small molecule antagonists of the glucocorticoid receptor (GR) signaling pathway (AID 720692; active = well fitted inhibition curve with a large enough effect in the signal ratio in the repeat runs, not every such curve was filed as active; the % refers to the signal ratio). The essentials:
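Cells plated, rested 4 h at 37 C/5% CO2; compounds in DMSO pin-transferred; dexamethasone added to 5 nM final; 18 h at 37 C; B/G FRET substrate added, 2 h room temperature; fluorescence measured.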

The structures appear in SMILES notation. Where “and” joins values, the source holds several entries; their conditions need not be identical. Identical values can stand only once. Records with an inconclusive call do not appear. Calls of active or inactive are those of the source. Unless noted, calls come from the whole dose curve; as a rule, active = well fitted curve in the direction sought with a large enough effect in the repeat runs; inconclusive = weak or mixed curves; inactive = no such curve, though single readings can be large; an effect the other way counts as inactive or inconclusive.

Sequence of Glucocorticoid receptor (Homo sapiens) (P04150 whole entry, looked up): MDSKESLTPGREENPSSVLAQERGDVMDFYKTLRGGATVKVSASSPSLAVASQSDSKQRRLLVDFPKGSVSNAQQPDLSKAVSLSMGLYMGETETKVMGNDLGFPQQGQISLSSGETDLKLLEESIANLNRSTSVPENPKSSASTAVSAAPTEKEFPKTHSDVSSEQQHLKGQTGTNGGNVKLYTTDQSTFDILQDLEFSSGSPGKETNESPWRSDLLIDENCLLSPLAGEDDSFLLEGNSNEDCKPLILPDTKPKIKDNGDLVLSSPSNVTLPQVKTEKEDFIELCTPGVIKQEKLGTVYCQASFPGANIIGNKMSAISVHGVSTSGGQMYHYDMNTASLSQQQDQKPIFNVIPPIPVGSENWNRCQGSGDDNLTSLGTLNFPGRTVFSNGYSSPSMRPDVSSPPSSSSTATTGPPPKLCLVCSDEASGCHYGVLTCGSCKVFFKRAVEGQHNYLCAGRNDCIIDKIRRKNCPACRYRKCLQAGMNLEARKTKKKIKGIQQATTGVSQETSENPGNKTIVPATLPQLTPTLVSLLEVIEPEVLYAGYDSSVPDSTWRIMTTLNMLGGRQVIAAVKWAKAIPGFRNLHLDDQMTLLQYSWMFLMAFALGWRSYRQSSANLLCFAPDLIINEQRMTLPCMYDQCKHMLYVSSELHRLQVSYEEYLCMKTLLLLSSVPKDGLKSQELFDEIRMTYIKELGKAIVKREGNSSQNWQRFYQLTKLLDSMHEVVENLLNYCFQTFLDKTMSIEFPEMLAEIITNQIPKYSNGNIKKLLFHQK

In the case of `NC(=O)CN1CCCC1=O`, the Potency result in assay [1], in [2], in assay [3], in assay [4], in [5] and in assay [6] was “inactive” in each case. In addition, the Potency result in [9], in [12], in [16], in [18] and in assay [20] was “inactive” each time. Further, the result in [7], in assay [8], in [10], in assay [11], in assay [13] and in assay [14] was inactive. For the same compound, the call in assay [15], in assay [17] and in [19] was inactive.
As to `CN(C)c1ccccc1`, the Potency entry in assay [1], in [2], in assay [3], in assay [4], in assay [5] and in [6] was “inactive” in each case. In addition, the Potency result in assay [9], in assay [12], in [16], in assay [18] and in assay [20] was “inactive” throughout. The call in [7], in assay [8], in assay [10], in [11], in [13] and in [14] was inactive. The outcome in [15], in [17] and in assay [19] was inactive.
Regarding `c1ccc2c(c1)Nc1ccccc1S2`, the Potency result in assay [1], in assay [2], in assay [3], in assay [4], in [9] and in assay [12] was “inactive” each time. The Potency result in assay [16] and in [18] was “inactive” each time. The Potency in assay [5] was 29.8 µM (active); in [6] it was 7.5 µM (active) and 4.33 µM (active). In addition, the compound was classed as inactive in assay [7], in [8], in assay [10], in assay [11], in [13] and in assay [14]. The compound was classed as inactive in assay [15].
As for `ClC(Cl)(Cl)Br`, the Potency result in assay [1], in assay [2], in [3], in assay [4], in [5] and in assay [6] was “inactive” throughout. In addition, the Potency entry in [9], in [12], in assay [16], in [18] and in [20] was “inactive” throughout. Besides, the compound was called inactive in assay [7], in assay [8], in [10], in [11], in assay [13] and in assay [14]. Also, the compound was classed as inactive in [15], in assay [17] and in assay [19].
Take `CCCCOCC1CO1` (stereo unspecified): the Potency entry in assay [1], in [2], in [3], in assay [4], in assay [5] and in assay [6] was “inactive” in each case. Moreover, the Potency entry in [9], in assay [12], in assay [16], in assay [18] and in assay [20] was “inactive” each time. For the same compound, the compound was classed as inactive in assay [7], in [8], in assay [10], in assay [11], in [13] and in assay [14]. In addition, the compound was classed as inactive in [15], in assay [17] and in assay [19].
In the case of `[CH3][Sn]([Cl])([Cl])[Cl]`, the Potency result in assay [1], in assay [2], in assay [3], in [4], in [5] and in assay [6] was “inactive” throughout. Further, the Potency entry in [9], in [12], in [16], in [18] and in assay [20] was “inactive” throughout. In addition, the compound was called inactive in assay [7], in assay [8], in assay [10], in assay [11], in assay [13] and in assay [14]. In addition, the outcome in assay [15] and in [19] was inactive.
Take `CCNc1nc(Cl)nc(NC(C)(C)C#N)n1`: the Potency result in [1], in assay [2], in assay [3], in assay [4], in [5] and in assay [6] was “inactive” in each case. The Potency result in [9], in assay [12], in assay [16], in assay [18] and in assay [20] was “inactive” throughout. For the same compound, the result in assay [7], in assay [8], in [10], in [11], in assay [13] and in [14] was inactive. For the same compound, the compound was called inactive in assay [15], in assay [17] and in assay [19].
Take `O=C1CCCO1`: the Potency entry in assay [1], in assay [2], in assay [3], in [4], in [5] and in [6] was “inactive” each time. In addition, the Potency entry in assay [9], in assay [12], in assay [16], in assay [18] and in assay [20] was “inactive” each time. Also, the call in assay [7], in [8], in assay [10], in [11], in assay [13] and in assay [14] was inactive. Besides, the compound was classed as inactive in assay [15] and in assay [19].
Consider `Nc1ccc2ccccc2c1`, for which the Potency entry in assay [1], in [2], in [3], in [4], in assay [5] and in assay [6] was “inactive” each time. Also, the Potency result in [9], in [12], in assay [16] and in [18] was “inactive” each time. The outcome in [7], in assay [8], in assay [10], in [11], in assay [13] and in [14] was inactive. For the same compound, the compound was classed as inactive in assay [15] and in [17].
With `N#CC(c1ccccc1)c1ccccc1`, the Potency entry in assay [1], in assay [2], in [3], in assay [4], in assay [5] and in [9] was “inactive” in each case. The Potency entry in assay [12], in assay [16], in assay [18] and in assay [20] was “inactive” in each case. In addition, the Potency in [6] is 7.69 µM (active). In addition, the outcome in [7], in [8], in [10], in assay [11], in assay [13] and in [14] was inactive. The outcome in assay [15], in [17] and in [19] was inactive.
For the compound `CC(C)Nc1nc(Cl)nc(NC(C)C)n1`, the Potency result in assay [1], in assay [2], in [3], in [4], in [5] and in assay [6] was “inactive” in each case. The Potency entry in assay [9], in assay [12], in [16] and in [18] was “inactive” throughout. Further, the compound was called inactive in assay [7], in [8], in assay [10], in assay [11], in assay [13] and in assay [14]. The result in assay [15] and in [17] was inactive.
In the case of `NN=C(N)N`, the Potency result in [2], in [3], in [4], in [5], in assay [6] and in assay [9] was “inactive” throughout. Moreover, the Potency entry in assay [12], in assay [16] and in [18] was “inactive” in each case. Besides, the compound was classed as inactive in assay [7], in [8], in [10], in assay [11], in [13] and in assay [14]. Besides, the result in assay [15] and in assay [17] was inactive.
For `C[N+](C)(C)C`, the Potency result in assay [1], in assay [2], in [3], in assay [4], in assay [9] and in [12] was “inactive” throughout. Besides, the Potency entry in assay [16] and in assay [18] was “inactive” in each case. The compound was called inactive in [7], in assay [8], in [10], in assay [11], in assay [13] and in [14]. The compound was called inactive in [15].
Take `CCCCC(C#N)(Cn1cncn1)c1ccc(Cl)cc1` (stereo unspecified): the Potency entry in [1], in assay [2], in [3], in [4], in assay [5] and in assay [9] was “inactive” each time. Moreover, the Potency entry in [12], in assay [16], in [18] and in [20] was “inactive” in each case. The compound was classed as inactive in [7], in assay [8], in assay [10], in assay [11], in [13] and in assay [14]. Also, the compound was classed as inactive in assay [15] and in assay [19].

Source of the values: PubChem BioAssay (Tox21).
